The panel holds about 83,000 compounds, 20% with a hit somewhere; the sample as a whole holds those more often.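 How to read the values: 0–100, growth inhibition (40 = 60% inhibited); 0, no net growth; -100 to 0, cell death (-40 = 40% of starting cells died; -100 = all dead).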 Calls of active or inactive are those of the source.

These results are taken from PubChem BioAssay (NCI).

The assay deals with HOP-92 NSCLC. Nature of the assay: NCI-60 one-dose screen, 48 h (100 = growth as untreated, 0 = no growth, -100 = all killed). To be noted: 10 µM unless noted. The protocol:
Growth inhibition of the HOP-92 human Non-Small Cell Lung tumor cell line is measured as a screen for anti-cancer activity. Cells are grown in 96 well plates and exposed to the test compound for 48 hours. Compounds are tested at a single concentration, which is 10^-5 M for most compounds. The reported endpoint is percent growth (GI% or GIPRCNT), where numbers from 0 - 100% represent growth inhibition, and numbers from -100% - 0 represent cell death. For example, a value of 40 represents 60% growth inhibition. A value of 0 means no net growth occurred over the course of the experiment. A value of -40 indicates 40% of cells at the beginning of the experiment died by the end of the experiment. A value of -100 means all cells are dead at the end of the experiment.
NCI-60 Human Tumor Cell Lines Screen was performed using the standard one-dose NCI protocol, which is described in more detail at https://dtp.cancer.gov/discovery_development/nci-60/default.htm.
Compounds with GIPRCNT values below 10 were considered active. Activity score was based on GIPRCNT using the following formula: […]
Score is 0 for GIPRCNT values of 100 or above, 50 for GIPRCNT values of 0, and 100 for GIPRCNT values of -100.
On to `C/C(=N/OC(=O)N(C)C)c1ccc(Cl)cc1Cl`, for which the growth is 108% (inactive). With `C[C@]12C[C@H](O)[C@H]3[C@@H](CCC4=CC(=O)CC[C@@]43C)[C@@H]1CC[C@@H]2O`, the growth was 95.5% (inactive). The same measure for `COC(=O)C(=[N+]=[N-])C(=O)OC`: 82.9% (inactive); for `O=[N+]([O-])c1cccc([As]=[As]c2cccc([N+](=O)[O-])c2)c1` (stereo not given): -99.3% (active); for `CC(C)CCC1(CCO)C(=O)NC(=S)NC1=O`: 89.5% (inactive). The same measure for `C=CC(O)CN1CC1CC` (stereo not given): 93.6% (inactive).

Turning to `c1ccc(CCN2CCCCC2Cc2ccccc2)cc1` (stereo not given), the growth was 100% (inactive).

With `CC1CC=CCC12C(=O)NC(=S)NC2=O` (stereo not given), the growth is 105% (inactive).

As to `CCCCCCCCCCCCOc1ccc(C(=O)Oc2ccc(CSP3(=O)OCC4OC(n5cnc6c(N)ncnc65)C(F)C4OP(=O)(O)OCC4OC(n5ccc(=O)[nH]c5=O)C(F)C4O3)cc2)cc1` (stereo not given), the growth is 86.9% (inactive). The same measure for `O=C(CCCN1CCC2(CC1)C(=O)NCN2c1ccc(F)cc1)c1ccc(F)cc1`: 102% (inactive); for `COc1cc(C2(C#N)CCN(C)CC2)cc(OC)c1OC`: 100% (inactive). Regarding `Nc1ccc([N+](=O)[O-])c2c1Oc1ccccc1O2`, the growth was 84.4% (inactive). The same measure for `CSc1ccccc1NP1(=O)OCC(C)([N+](=O)[O-])CO1` (stereo not given): 89.4% (inactive); for `COc1ccc(C2SCC(=O)Nc3c2c(C)nn3-c2nc3ccc(C)cc3s2)cc1O` (stereo not given): 28.9% (inactive); for `CCOc1cc(/C=N\Nc2nnc(C)n2N)c(C)cc1N(CCCl)CCCl`: -17.4% (active).

In the case of `COc1ccc(NP2(=O)OCC(C)(N)CO2)cc1` (stereo not given), the growth was 94.8% (inactive). The same measure for `Oc1ccc2c3c1O[C@H]1c4[nH]c5ccccc5c4C[C@@]4(O)C(C2)N(CC2CC2)CC[C@]314`: 82.9% (inactive); for `CCN(CC)CCOc1c(C(C)C)cccc1C(C)C`: 106% (inactive); for `CN(C)P1(N(C)C)=NP(N(C)C)(N(C)C)=NP(N(C)C)(N(C)C)=N1`: 76% (inactive). With `NC(Cc1ccc2c(c1)OCO2)c1ccc2c(c1)OCO2` (stereo not given), the growth is 63.1% (inactive).

Turning to `O=C(c1cccs1)C1NO[N+]([O-])=C1c1cccs1` (stereo not given), the growth is -35.9% (active).

In the case of `COc1cc(C2CC(=O)Nc3nc(N)[se]c32)cc(OC)c1OC` (stereo not given), the growth was 138% (inactive). The same measure for `CCOC(=O)C1(c2ccccc2)CCN(CC(=O)c2ccc(NC(C)=O)cc2)CC1`: 66.5% (inactive); for `O=c1[nH]c2cc(Cl)ccc2n1C1CCN(CCCC(c2ccc(F)cc2)c2ccc(F)cc2)CC1`: -37.7% (active). As to `C#CC1(O)CCC2(C)C(CCC3C4CCC(=O)C4(C)CCC32)C1` (stereo not given), the growth is 86.1% (inactive). Take `CCC(/C=C(C)/C=C/C(=O)c1c(O)c(-c2ccc(O)cc2)c[nH]c1=O)CO` (stereo not given): the growth is 26.2% (inactive).

With `O=C1C=CC(=O)C2C1C1(Cl)C(Cl)=C(Cl)C2(Cl)C1(Cl)Cl` (stereo not given), the growth is 15.7% (inactive). The same measure for `CCOC(=O)/C(C#N)=C/c1ccc(N(CCCl)CCCl)cc1`: 67.6% (inactive); for `COc1ccc(/C=C(/C(=O)N2CCCC2)c2cc(OC)c(OC)c(OC)c2)cc1N`: 46.1% (inactive); for `COP(=S)(OC)Oc1ccc(SC)c(C)c1`: 72.6% (inactive). For the compound `C[C@@H]1CC[C@@H]2[C@@H]1[C@H](OC(=O)/C=C/C1CCCCC1)[C@]1(C3CCCCC3)C[C@@H](OC(=O)CO)[C@@]2(C)O1`, the growth was 41.6% (inactive). The same measure for `COc1c(O)c2c3c(c1OC)-c1ccccc1CC3N(C)CC2` (stereo not given): 110% (inactive); for `C/C(=C\C(=O)O[C@H]1[C@@H]2[C@H](C)CC[C@H]2[C@]2(C)O[C@@]1(C1CCCCC1)C[C@H]2OC(=O)CO)c1ccccc1`: 18.3% (inactive). `CC1([N+](=O)[O-])COP(=O)(Nc2ccc(F)cc2)OC1` (stereo not given): the growth was 118% (inactive). The same measure for `COc1ccc(C(=O)c2ccc([As]=O)cc2)cc1` (stereo not given): -96.1% (active); for `NS(=O)(=O)c1nc[nH]c1[N+](=O)[O-]`: 68.1% (inactive). The same measure for `CCC1CN1P(=O)(OCCOC)N1CC1CC` (stereo not given): 98.4% (inactive). The same measure for `O=C(C(=O)N1CCCC1)c1cn(CCCCCn2cc(C(=O)C(=O)N3CCCC3)c3ccccc32)c2ccccc12`: 37.2% (inactive); for `Cc1cccc(N(C)c2cccc3c2C(=O)[Se]C3)c1C`: 81.4% (inactive); for `Cn1cnnc1[S-].[Au+].c1ccc([PH+](c2ccccc2)c2ccccc2)cc1`: -58.1% (active).
